About 83,000 compounds went through this panel and 20% of them were active in at least one assay; those are over-represented in the sample as a whole.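 Testing used 96-well plates and a 48-hour single-concentration exposure. Example: -40 means 40% of the starting cells died.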 Values without a mark were called inactive. The source made the active and inactive calls. How the source made its calls: active means growth percent below 10; inactive means the rest.

Data on 11 molecules can be found in PubChem BioAssay (NCI).

Holding throughout (test): NCI-60 one-dose screen, 48 h (100 = growth as untreated, 0 = no growth, -100 = all killed)
Holding throughout (conditions): 10 µM unless noted

Assay [1] deals with NCI-H226 lung.
The subject of assay [2] is NCI-H322M lung.
Assay [3] concerns HOP-62 NSCLC.
In assay [4] the test system is NCI-H460 lung.
Assay [5] concerns HOP-92 NSCLC.
The test system of assay [6] is NCI-H522 lung.
For assay [7], the system named is A549/ATCC NSCLC.
Assay [8] relates to 786-0 renal.
Assay [9] concerns DU-145 prostate.
The test system of assay [10] is K-562 leukemia.
Assay [11] deals with MALME-3M melanoma.
In assay [12] the test system is MDA-MB-231 breast.
The subject of assay [13] is RXF 393 renal.
For assay [14], the system named is SF-268 CNS.
Assay [15] concerns SF-295 CNS.
For assay [16], the system named is SF-539 CNS.
Assay [17] deals with UACC-257 melanoma.
For assay [18], the system named is M14 melanoma.
In assay [19] the test system is COLO 205 colon.

`Cn1ccnc1C(=O)/C=C/c1ccc(C(=O)Nc2ccc(F)cc2)cc1`: the growth was 13.8% in assay [1]; 11% in [2]; 5.2% (active) in [3]; -44.5% (active) in [4]; 11.1% in assay [5]; 7.55% (active) in [6]. Moreover, the growth in assay [7] was 10.8%; in assay [8] it was -35.2% (active); in [9], 19.9%; in assay [10], 4.37% (active); in assay [11] it was 66.4%; in assay [12], 18.7%. Also, the growth was 5.96% (active) in [13]; 14.4% in assay [14]; 6.55% (active) in assay [15]; -40.1% (active) in assay [16]; 62.2% in assay [17]; 17.6% in assay [18].
For `COc1ccc2nc3cc(Cl)ccc3c(NCCN)c2c1`, the growth in assay [1] is 31.8%; in [2], -46% (active); in assay [3] it was -85.8% (active); in assay [4] it was -71.4% (active); in [5], 70.7%; in assay [6], -56.6% (active). Besides, the growth is -88.9% (active) in assay [8]; -83.2% (active) in assay [19]; -94.1% (active) in assay [9]; -64.6% (active) in [10]; -71% (active) in assay [11]; -71.6% (active) in assay [12]. Further, the growth in assay [13] is -85.9% (active); in assay [14], -53.7% (active); in [15], -92.3% (active); in [16] it was -72% (active); in assay [17] it was 101%; in [18], -74.7% (active).
Turning to `COc1ccc(Cn2cc(C(=O)N=Nc3c(O)[nH]c4c(Cl)cccc34)nn2)cc1`, the growth in assay [1] was 102%; in assay [2], 101%; in assay [3], 110%; in assay [4] it was 99.7%; in [5] it was 105%; in assay [6], 84%. Besides, the growth in [7] was 102%; in assay [8], 106%; in [19] it was 114%; in [9], 105%; in [10], 89.2%; in [11], 99.7%. In addition, the growth is 98.5% in [12]; 109% in assay [13]; 94.7% in assay [14]; 109% in [15]; 108% in [16]; 92.9% in assay [17]. Further, in assay [18], the growth is 106%.
For the molecule `COc1cc(C2=NN(C(C)=O)C(c3ccc(N(C)C)cc3)C2)cc(OC)c1OC` (stereo not given), the growth in assay [1] is 97.8%; in assay [2] it was 82.7%; in [3], 83.9%; in assay [4], 107%; in assay [5], 79.7%; in assay [6], 72.4%. Further, the growth in assay [7] was 90.6%; in assay [8], 79.7%; in assay [19], 108%; in assay [9], 103%; in assay [10], 81.7%; in [11], 87.3%. Moreover, the growth in assay [12] was 74.1%; in assay [13] it was 103%; in [14], 105%; in [15], 95.1%; in assay [16] it was 91.5%; in [17] it was 76.7%. Besides, the growth in assay [18] is 95%.
As to `N#Cc1c(-c2cccc([N+](=O)[O-])c2)cc(-c2ccc(Nc3nc(Nc4ccc(F)cc4)nc(Nc4ccc(F)cc4)n3)cc2)nc1N`, the growth is 123% in assay [1]; 97.9% in [2]; 85.9% in assay [3]; 146% in assay [4]; 55.4% in [5]; 104% in assay [6]. For the same molecule, the growth in assay [7] is 86%; in assay [8], 94.6%; in assay [19], 117%; in [9], 154%; in assay [10], 80.3%; in assay [11], 94.7%. Further, the growth in [12] was 91.9%; in assay [13], -10.3% (active); in assay [14], 164%; in assay [15], 102%; in assay [16], 127%; in assay [17], 107%.
Consider `COc1cc2ncnc(Nc3ccc(F)c(Cl)c3)c2cc1OCC(=O)N1CCN(c2ccc(F)cc2)CC1`, for which the growth in [1] is 96.3%; in assay [3], 95.2%; in assay [4], 101%; in [5], 87.9%; in assay [6], 72.2%; in assay [7], 79.7%. The growth in assay [8] is 79%; in assay [19], 101%; in [9], 60.5%; in [10], 83.6%; in assay [11], 92.2%; in assay [12], 79.3%. For the same molecule, the growth in [13] is 103%; in assay [14] it was 79.5%; in [15], 94.1%; in [16], 100%; in [17] it was 114%; in assay [18], 81.3%.
For the molecule `COc1ccc(NC(=O)c2sc3nc4c(cc3c2N)CCCC4)cc1`, the growth in [1] was 50.6%; in assay [2], 53.1%; in assay [3] it was 34.5%; in assay [4], 18.7%; in assay [5] it was 47.3%; in [6] it was -20.7% (active). Further, the growth is 30% in [7]; 38.6% in assay [8]; 14% in [19]; 11.5% in assay [9]; 6.99% (active) in assay [10]; 54.8% in [11]. In addition, the growth is 49.2% in [12]; -4.44% (active) in assay [13]; 58.8% in [14]; 8.64% (active) in [15]; 3.47% (active) in assay [16]; 53% in [17]. Moreover, the growth in assay [18] is 18.3%.
For the molecule `Fc1ccc(CNc2c3ccccc3nc3ccccc23)cc1`, the growth in assay [1] is 51.8%; in assay [2], 38.5%; in [3] it was 43%; in [4] it was 8.85% (active); in assay [5], 17.2%; in assay [6], 52.4%. Besides, the growth was 23.7% in assay [7]; 27.6% in assay [8]; 7.53% (active) in [19]; 34.9% in assay [9]; 4.79% (active) in assay [10]; 25.7% in assay [11]. Further, the growth was 38.3% in [12]; 0.247% (active) in assay [13]; 53.3% in [14]; 27.6% in assay [15]; 13.1% in [16]; 36% in assay [17]. Also, the growth in assay [18] was 34.4%.
As for `O=[N+]([O-])/C(=C\c1ccco1)c1ccccc1Cl`, the growth in assay [1] was 90.3%; in assay [2], 80.2%; in [3], 76.2%; in [4], 68.1%; in [5], 33.2%; in assay [6], 23.2%. The growth in [7] was 62.3%; in assay [8] it was 9.35% (active); in [19], 82.8%; in assay [9] it was 86.1%; in assay [10], 67.9%; in assay [11], 80.6%. Also, the growth is 87.9% in [12]; 67.1% in assay [13]; 87% in assay [14]; 102% in assay [15]; 91.7% in assay [16]; 66.7% in assay [17]. Besides, the growth in assay [18] was 66.2%.
`COc1ccc2[nH]cc(-c3nc(-c4cn(C)c5ccncc45)cs3)c2c1`: the growth in assay [1] was 106%; in [2], 90.9%; in assay [3], 95.4%; in assay [4] it was -51% (active); in assay [5] it was 98.2%; in assay [6], 65.4%. Moreover, the growth in assay [7] is 6.03% (active); in assay [8], 79%; in assay [19], 96.2%; in [9], 2.58% (active); in assay [10], -26.3% (active); in [11], 86.9%. Also, the growth in [12] was -61.7% (active); in assay [13], -86.8% (active); in assay [14], 87.1%; in assay [15], 76.3%; in assay [16], -70.6% (active); in [17] it was 92.7%. The growth in [18] was -88.7% (active).
For the molecule `CC(=O)c1cc(-c2ccccc2N)n(-c2ccc3c(c2)OCO3)c1C`, the growth in [1] is -0.426% (active); in [2], 31.6%; in [3] it was 30.6%; in assay [4], 2.71% (active); in assay [5] it was 38.8%; in assay [6], 18.4%. Moreover, the growth in assay [7] is 19.5%; in [8] it was 23.9%; in assay [19] it was -18.6% (active); in [9] it was 9.47% (active); in [10], 5.63% (active); in [11], 48.7%. In addition, the growth in [12] is 21.3%; in assay [13], 39.7%; in assay [14], 31.5%; in assay [15], -10% (active); in assay [16], -0.915% (active); in assay [17], 76.6%. The growth in assay [18] is 10%.
